# Source: ChEMBL document CHEMBL1961873, “Compounds: GSK PKIS; Assays: Nanosyn kinase panel” (2012)
# Assays:
# [1] = target: Sphingosine kinase 1 (Homo sapiens) (UniProt Q9NYA1); settings: at 1 µM;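 note: mean SPHK1 inhibition value reported from the GSK PKIS kinase panel screen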
# [2] = target: T1, Sphingosine kinase 2 (Homo sapiens) (UniProt Q9NRA0); settings: at 0.1 µM
# T1 sequence (whole entry): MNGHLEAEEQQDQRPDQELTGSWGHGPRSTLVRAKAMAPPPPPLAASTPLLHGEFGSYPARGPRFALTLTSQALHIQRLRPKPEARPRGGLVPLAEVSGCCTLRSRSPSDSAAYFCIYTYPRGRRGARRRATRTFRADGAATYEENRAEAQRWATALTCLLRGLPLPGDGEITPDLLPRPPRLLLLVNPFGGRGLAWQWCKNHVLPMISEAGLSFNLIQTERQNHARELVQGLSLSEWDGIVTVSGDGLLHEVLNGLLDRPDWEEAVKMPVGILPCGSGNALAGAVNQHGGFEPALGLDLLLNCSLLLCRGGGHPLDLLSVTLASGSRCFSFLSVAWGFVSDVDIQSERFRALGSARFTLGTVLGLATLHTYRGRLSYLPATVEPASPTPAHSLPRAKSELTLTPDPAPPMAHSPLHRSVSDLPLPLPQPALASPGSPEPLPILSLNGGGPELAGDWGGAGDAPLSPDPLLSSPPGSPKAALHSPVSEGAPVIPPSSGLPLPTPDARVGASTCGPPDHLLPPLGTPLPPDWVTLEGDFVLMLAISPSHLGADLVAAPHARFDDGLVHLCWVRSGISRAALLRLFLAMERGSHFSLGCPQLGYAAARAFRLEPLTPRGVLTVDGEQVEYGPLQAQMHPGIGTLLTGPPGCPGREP
# [3] = target: T1, Sphingosine kinase 2 (Homo sapiens); settings: at 1 µM
# [4] = target: Casein kinase II subunit alpha (Homo sapiens) (UniProt P68400); settings: at 0.1 µM
# Sequence of Casein kinase II subunit alpha (Homo sapiens) (P68400 whole entry, looked up): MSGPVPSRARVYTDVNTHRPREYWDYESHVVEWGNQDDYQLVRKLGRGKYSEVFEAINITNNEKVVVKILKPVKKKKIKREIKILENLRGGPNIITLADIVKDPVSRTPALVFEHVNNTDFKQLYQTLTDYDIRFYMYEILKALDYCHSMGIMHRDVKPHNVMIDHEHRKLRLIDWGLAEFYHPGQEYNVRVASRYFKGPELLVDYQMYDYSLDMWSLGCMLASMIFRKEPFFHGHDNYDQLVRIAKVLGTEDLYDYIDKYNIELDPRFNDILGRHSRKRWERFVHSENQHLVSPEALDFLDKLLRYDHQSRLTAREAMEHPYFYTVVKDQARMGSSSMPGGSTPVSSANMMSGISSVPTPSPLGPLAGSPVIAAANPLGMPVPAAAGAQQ
# [5] = target: Casein kinase II subunit alpha (Homo sapiens) (UniProt P68400); settings: at 1 µM
# [6] = target: T2, Inhibitor of nuclear factor kappa-B kinase subunit alpha (Homo sapiens) (UniProt O15111); settings: at 0.1 µM
# T2 sequence (whole entry): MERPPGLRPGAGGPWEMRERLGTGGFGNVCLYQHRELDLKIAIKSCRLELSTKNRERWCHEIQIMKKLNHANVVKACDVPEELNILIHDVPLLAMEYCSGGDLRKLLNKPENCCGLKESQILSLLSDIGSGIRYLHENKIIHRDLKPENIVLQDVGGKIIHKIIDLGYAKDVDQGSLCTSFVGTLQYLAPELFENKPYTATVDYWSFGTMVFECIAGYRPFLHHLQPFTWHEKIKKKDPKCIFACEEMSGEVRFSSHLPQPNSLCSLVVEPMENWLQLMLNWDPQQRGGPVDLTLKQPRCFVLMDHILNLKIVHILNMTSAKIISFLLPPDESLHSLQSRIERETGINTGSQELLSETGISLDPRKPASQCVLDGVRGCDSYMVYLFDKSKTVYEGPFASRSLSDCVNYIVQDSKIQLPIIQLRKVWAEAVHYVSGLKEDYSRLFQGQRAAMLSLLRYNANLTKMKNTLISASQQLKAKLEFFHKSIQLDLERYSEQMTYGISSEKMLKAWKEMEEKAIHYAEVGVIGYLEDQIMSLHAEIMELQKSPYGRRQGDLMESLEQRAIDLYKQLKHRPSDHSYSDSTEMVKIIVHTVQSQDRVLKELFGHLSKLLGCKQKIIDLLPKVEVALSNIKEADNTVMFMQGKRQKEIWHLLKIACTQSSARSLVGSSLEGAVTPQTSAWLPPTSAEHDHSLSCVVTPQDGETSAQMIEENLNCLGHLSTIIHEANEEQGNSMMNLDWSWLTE
# [7] = target: T2, Inhibitor of nuclear factor kappa-B kinase subunit alpha (Homo sapiens); settings: at 1 µM
# [8] = target: T3, Inhibitor of nuclear factor kappa-B kinase subunit beta (Homo sapiens) (UniProt O14920); settings: at 0.1 µM
# T3 sequence (whole entry): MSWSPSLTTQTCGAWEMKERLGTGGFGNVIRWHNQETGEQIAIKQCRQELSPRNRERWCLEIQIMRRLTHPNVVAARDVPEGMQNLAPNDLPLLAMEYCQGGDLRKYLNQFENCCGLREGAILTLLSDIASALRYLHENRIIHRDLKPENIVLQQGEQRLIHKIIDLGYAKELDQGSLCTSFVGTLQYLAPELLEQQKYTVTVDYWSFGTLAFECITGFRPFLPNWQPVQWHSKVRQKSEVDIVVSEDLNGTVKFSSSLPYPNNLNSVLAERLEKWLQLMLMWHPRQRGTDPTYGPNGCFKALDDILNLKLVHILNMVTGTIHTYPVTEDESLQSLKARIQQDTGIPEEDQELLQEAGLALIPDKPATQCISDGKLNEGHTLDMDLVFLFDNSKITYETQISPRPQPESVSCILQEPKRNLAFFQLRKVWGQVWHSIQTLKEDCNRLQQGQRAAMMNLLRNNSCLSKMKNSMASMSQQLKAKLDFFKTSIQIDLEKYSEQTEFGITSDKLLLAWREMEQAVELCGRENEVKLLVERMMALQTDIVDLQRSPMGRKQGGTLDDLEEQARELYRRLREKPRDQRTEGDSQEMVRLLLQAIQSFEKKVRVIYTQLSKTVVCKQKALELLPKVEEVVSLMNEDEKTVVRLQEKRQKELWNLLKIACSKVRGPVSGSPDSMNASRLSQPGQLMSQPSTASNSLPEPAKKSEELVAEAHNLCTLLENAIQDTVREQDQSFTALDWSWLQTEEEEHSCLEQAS
# [9] = target: T3, Inhibitor of nuclear factor kappa-B kinase subunit beta (Homo sapiens); settings: at 1 µM
# [10] = target: T4, Inhibitor of nuclear factor kappa-B kinase subunit epsilon (Homo sapiens) (UniProt Q14164); settings: at 0.1 µM;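 note: mean inhibition of IKKε reported, from the GSK PKIS dataset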
# T4 sequence (whole entry): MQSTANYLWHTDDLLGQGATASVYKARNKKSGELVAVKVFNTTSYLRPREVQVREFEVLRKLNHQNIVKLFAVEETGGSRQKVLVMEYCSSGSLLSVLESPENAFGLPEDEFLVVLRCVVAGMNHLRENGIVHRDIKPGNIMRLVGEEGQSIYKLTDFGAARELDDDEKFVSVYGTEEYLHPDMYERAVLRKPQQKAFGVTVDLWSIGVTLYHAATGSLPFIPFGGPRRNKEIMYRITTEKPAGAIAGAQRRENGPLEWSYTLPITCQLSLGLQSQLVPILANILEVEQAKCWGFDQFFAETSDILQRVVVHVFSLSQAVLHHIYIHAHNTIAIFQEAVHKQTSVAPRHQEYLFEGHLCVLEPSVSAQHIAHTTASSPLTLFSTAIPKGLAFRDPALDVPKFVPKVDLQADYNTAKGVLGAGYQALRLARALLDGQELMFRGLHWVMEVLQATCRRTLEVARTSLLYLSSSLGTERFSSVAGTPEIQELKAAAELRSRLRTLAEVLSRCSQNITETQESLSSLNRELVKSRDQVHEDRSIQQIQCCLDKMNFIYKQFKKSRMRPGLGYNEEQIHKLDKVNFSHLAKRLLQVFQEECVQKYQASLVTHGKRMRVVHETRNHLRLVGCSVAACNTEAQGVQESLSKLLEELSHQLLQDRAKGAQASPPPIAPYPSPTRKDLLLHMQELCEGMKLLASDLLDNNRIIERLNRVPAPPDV
# Sequence of Sphingosine kinase 1 (Homo sapiens) (Q9NYA1 whole entry): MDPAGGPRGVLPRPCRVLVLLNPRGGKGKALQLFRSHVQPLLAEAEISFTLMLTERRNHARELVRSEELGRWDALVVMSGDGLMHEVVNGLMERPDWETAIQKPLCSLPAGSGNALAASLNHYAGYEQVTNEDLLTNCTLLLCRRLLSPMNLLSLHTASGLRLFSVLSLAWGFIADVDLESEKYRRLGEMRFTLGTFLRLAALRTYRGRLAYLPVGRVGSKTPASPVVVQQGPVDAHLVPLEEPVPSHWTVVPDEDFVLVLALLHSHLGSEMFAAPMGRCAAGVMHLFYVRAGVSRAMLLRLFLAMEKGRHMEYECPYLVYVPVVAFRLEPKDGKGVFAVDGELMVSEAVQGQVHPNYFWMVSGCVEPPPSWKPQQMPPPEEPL
smiles,measurement,setting,value
NC(=O)c1ccc(Oc2nccc(-c3c(-c4ccc(F)cc4)ncn3C3CCNCC3)n2)cc1,inhibition,[1],2.16%
same,inhibition,[2],0.71%
same,inhibition,[3],0.08%
same,inhibition,[4],2.95%
same,inhibition,[5],2.91%
same,inhibition,[6],5.54%
same,inhibition,[7],7.33%
same,inhibition,[8],7.24%
same,inhibition,[9],6.83%
same,inhibition,[10],8.54%
